EPAC2 antagonist = qHTS for Antagonist of cAMP-regulated guanine nucleotide exchange factor 2 (EPAC2): primary screen | AID 720708, 2013 | Rap guanine nucleotide exchange factor 4 (Homo sapiens), Q8WZA2 | Potency, µM (doses to about 114 µM), most hits filed as inhibitors | EPAC2 GEF exchange of Rap1B-BODIPY-GDP, fluorescence | actives 0.18% (n = 360,000); note: nearly all actives have a fitted effect of over 45% in size
Target sequence (Q8WZA2 whole entry, looked up): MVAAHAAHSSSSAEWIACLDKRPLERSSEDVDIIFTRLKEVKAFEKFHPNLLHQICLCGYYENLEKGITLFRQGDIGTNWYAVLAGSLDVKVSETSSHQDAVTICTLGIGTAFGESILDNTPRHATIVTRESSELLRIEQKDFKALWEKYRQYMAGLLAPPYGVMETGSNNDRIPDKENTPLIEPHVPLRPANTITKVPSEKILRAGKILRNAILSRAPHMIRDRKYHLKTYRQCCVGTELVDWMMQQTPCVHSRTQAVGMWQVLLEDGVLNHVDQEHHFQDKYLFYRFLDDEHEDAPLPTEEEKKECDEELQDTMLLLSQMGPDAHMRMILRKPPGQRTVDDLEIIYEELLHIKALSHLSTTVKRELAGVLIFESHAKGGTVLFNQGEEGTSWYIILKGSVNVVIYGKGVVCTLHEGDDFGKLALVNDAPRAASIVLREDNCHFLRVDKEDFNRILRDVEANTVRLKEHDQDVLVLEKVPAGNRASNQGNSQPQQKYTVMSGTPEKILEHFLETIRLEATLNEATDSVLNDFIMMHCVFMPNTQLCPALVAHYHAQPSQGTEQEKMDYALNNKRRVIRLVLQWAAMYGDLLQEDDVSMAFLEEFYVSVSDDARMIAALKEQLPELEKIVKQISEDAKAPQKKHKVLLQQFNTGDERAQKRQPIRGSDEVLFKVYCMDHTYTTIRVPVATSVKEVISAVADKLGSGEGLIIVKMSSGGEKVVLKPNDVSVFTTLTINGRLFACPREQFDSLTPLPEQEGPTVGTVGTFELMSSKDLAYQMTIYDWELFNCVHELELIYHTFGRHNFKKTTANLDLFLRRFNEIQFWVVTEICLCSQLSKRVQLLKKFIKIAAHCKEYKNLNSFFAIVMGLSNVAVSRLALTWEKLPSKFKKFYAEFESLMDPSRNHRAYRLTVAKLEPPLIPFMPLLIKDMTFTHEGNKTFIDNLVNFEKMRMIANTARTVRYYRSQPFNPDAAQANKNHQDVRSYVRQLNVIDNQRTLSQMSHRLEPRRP
EPAC1 agonist = qHTS for Agonist of cAMP-regulated guanine nucleotide exchange factor 3 (EPAC1): primary screen; Rap guanine nucleotide exchange factor 3 (Homo sapiens), O95398; EPAC1 agonist qHTS, biochemical assay; response scale: 100% = response to 6.5 mM cAMP; Potency, µM (doses to about 154 µM), hits mostly activators; actives 0.073% (n = 360,000); note: nearly all actives have a fitted effect of over 60% in size
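Fluorescent GDP-exchange assay: 100 nM EPAC1 with 250 nM Rap1B preloaded with BODIPY-GDP and 50 uM GDP; compounds tested as concentration series, 5 min at room temperature, then read every 5 min for 30 min (ex 480/em 540 nm); normalized to 6.5 mM cAMP.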
EPAC2 agonist = qHTS for Agonist of cAMP-regulated guanine nucleotide exchange factor 4 (EPAC2): primary screen; Potency, µM (titrated, usually from 154 µM), hits mostly activators; AID 720711, 2013; EPAC2 activation, biochemical qHTS; response scale: 100% = 6.5 mM cAMP response; Rap guanine nucleotide exchange factor 4 (Homo sapiens), Q8WZA2; actives 0.079% (n = 360,000); note: nearly all actives have a fitted effect of over 50% in size
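Guanine nucleotide exchange by EPAC2 is measured as reduced fluorescence of BODIPY-GDP once it is released from 250 nM Rap1B. Plates are read kinetically for 30 min at room temperature; results are scaled to 6.5 mM cAMP.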
EPAC1 antagonist = qHTS for Antagonist of cAMP-regulated guanine nucleotide exchange factor 3 (EPAC1): primary screen; Rap guanine nucleotide exchange factor 3 (Homo sapiens), O95398; EPAC1 GEF assay, Rap1b-BODIPY-GDP exchange fluorescence; AID 720709, 2013; Potency, µM (top dose mostly 115 µM), most hits filed as inhibitors; actives 0.14% (n = 360,000); note: nearly all actives have a fitted effect of over 50% in size
USP1-UAF1 inh = Inhibitors of USP1/UAF1: Primary Screen; Ubiquitin carboxyl-terminal hydrolase 1 (Homo sapiens), O94782; recombinant USP1/UAF1, Ub-Rhodamine cleavage fluorescence; Potency, µM (titrated, usually from 57.1 µM), usual class: inhibitors; actives 0.23% (n = 390,000); AID 743255, 2014; note: nearly all actives have a fitted effect of over 60% in size
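USP1/UAF1 complex (1 nM) preincubated 15 min at room temperature with compound, then Ub-Rho substrate (150 nM final) added. Kinetic fluorescence at 480/540 nm over 6 reads at 60 s intervals; 50 mM HEPES pH 7.8, 0.5 mM EDTA, 0.1 mg/ml BSA, 1 mM TCEP, 0.01% Tween-20.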
Large screens that a line does not name were inactive. Compounds with a hit are over-represented: about 0.44% of the library has one in this group of screens. Calls come from the whole dose curve; as a rule, active = well fitted curve in the direction sought with a large enough effect; inconclusive = small, poorly fitted or top-dose-only effect, or another doubt; inactive = no such curve, though single readings can be large; an effect the other way counts as inactive or inconclusive.

CN(C)S(=O)(=O)c1cccc(-c2nn(-c3ccccc3)cc2/C=C2\SC(=S)NC2=O)c1	EPAC1 antagonist 71µM, USP1-UAF1 inh inconclusive
COc1ccc(NC(=O)N(C)C[C@H]2Oc3ccc(NC(=O)CCN4CCOCC4)cc3C(=O)N([C@@H](C)CO)C[C@H]2C)cc1	USP1-UAF1 inh 5µM
CN1CCN(C2=C(NS(=O)(=O)c3ccccc3)C(=O)c3ccccc3C2=O)CC1	USP1-UAF1 inh inconclusive
CC(C)=C1C(=O)NN(c2ccc(F)c(Cl)c2)C1=O	none
Cc1ccc(CNC(=O)c2c(C)oc3nc(C)nc(N4CCOCC4)c23)cc1	none (no result: EPAC2 antagonist, EPAC1 agonist, EPAC2 agonist, EPAC1 antagonist)
Cn1cc([C@]2(O)C(=O)Nc3ccc(Br)cc32)c2ccccc21	EPAC2 antagonist 50µM (no result: USP1-UAF1 inh)
Cc1nc2ccccc2n1CCC(=O)O	none
O=C(NCCc1ccc(Cl)cc1)c1nc(-c2cccc(F)c2)n2c1CCCCC2	none (no result: EPAC2 antagonist, EPAC1 agonist, EPAC2 agonist, EPAC1 antagonist)
COC1=CC(=O)c2nc(Cl)ccc2C1=O	EPAC2 antagonist inconclusive, EPAC1 antagonist inconclusive (no result: USP1-UAF1 inh)
O=C1S/C(=C/c2ccc(N3CCOCC3)o2)C(=O)N1Cc1c(F)cccc1Cl	USP1-UAF1 inh inconclusive
Oc1ccc(NCc2ccccc2OCc2ccccc2F)cc1	EPAC1 antagonist 79µM, USP1-UAF1 inh inconclusive
COc1cccc(N=C2NC(=O)/C(=C/c3cc([N+](=O)[O-])ccc3O)S2)c1	EPAC2 antagonist inconclusive
C/C(C/C(C)=C1/SC(=S)NC1=O)=C1\SC(=S)NC1=O	EPAC2 antagonist inconclusive, EPAC1 antagonist 20µM, USP1-UAF1 inh inconclusive
O=C(N/N=C\c1ccc(Sc2ccccn2)o1)c1cccc(F)c1	none
COc1ccc(NC(=O)CSc2ccc3c4c(cccc24)C(=O)c2ccccc2-3)cc1	USP1-UAF1 inh 25µM
CC(C)c1ccc(NC(c2nnc(-c3ccccc3)o2)c2ccc(F)cc2Cl)cc1 (configuration not stated)	none (no result: EPAC2 antagonist, EPAC1 agonist, EPAC2 agonist, EPAC1 antagonist)
COc1cc(/C=C2/C(=O)NN(c3ccc(Cl)c(Cl)c3)C2=O)cc([N+](=O)[O-])c1O	EPAC1 antagonist inconclusive, USP1-UAF1 inh inconclusive
Oc1ccc(NCc2ccccc2OCc2ccccc2Cl)cc1	USP1-UAF1 inh 32µM (no result: EPAC2 antagonist, EPAC1 agonist, EPAC2 agonist, EPAC1 antagonist)
COC1=C(Br)C(=O)c2ncccc2C1=O	EPAC2 antagonist 8.9µM, EPAC1 antagonist inconclusive, USP1-UAF1 inh 0.89µM
NS(=O)(=O)c1ccc(NCc2ccccc2OCc2ccccc2F)cc1	none
CCOc1cc(CNc2ccc(O)cc2)ccc1OCc1ccc(Cl)cc1Cl	EPAC2 antagonist 35µM, EPAC1 antagonist inconclusive, USP1-UAF1 inh 8.9µM
Cc1cc2ccccn2c1C(=O)c1ccc(Cl)cc1	EPAC2 antagonist inconclusive
Cc1ccc(NS(=O)(=O)c2ccc(C(=O)N3CC(C)CC(C)C3)cc2)cc1 (configuration not stated)	EPAC1 agonist 100µM
COc1cc(/C=C2\SC(=S)N(Nc3ncc(C(F)(F)F)cc3Cl)C2=O)ccc1O	none
Cc1cccc(N2CCN(S(=O)(=O)c3ccc4c(c3)CCN4C(=O)CCC(=O)O)CC2C)c1 (configuration not stated)	EPAC1 agonist 56µM, EPAC1 antagonist 20µM
CC(C(=O)NCc1ccccc1)n1c(CSCCOc2ccccc2)nc2ccccc21 (configuration not stated)	none (no result: USP1-UAF1 inh)
CCc1cc(C(=O)Nc2cnn(Cc3ccccc3C)c2)no1	none (no result: EPAC2 antagonist, EPAC1 agonist, EPAC2 agonist, EPAC1 antagonist)
COC1=CC(=O)c2c(ccc3ncnc(N)c23)C1=O	EPAC2 antagonist 40µM, EPAC1 antagonist 40µM, USP1-UAF1 inh 0.89µM
CC(=O)[C@@]1(O)Cc2c(O)c3c(c(O)c2[C@H](O[C@H]2C[C@H](N)[C@H](O)[C@H](C)O2)C1)C(=O)c1ccccc1C3=O	EPAC1 agonist 28µM, EPAC2 agonist inconclusive (no result: USP1-UAF1 inh)
CN1/C(=C\C=C(C#N)C#N)C(C)(C)c2ccccc21	EPAC2 agonist 63µM, USP1-UAF1 inh inconclusive
CCCCCC/C(C)=C1/SC(=S)NC1=O	none
O=C1c2ccccc2S(=O)(=O)c2cc(N3CCN(C(=O)c4ccccc4)CC3)ccc21	none
Cc1ccc(NCc2ccccc2OCc2ccccc2F)cc1	none
Cc1cc(C)cc(N2CCn3c2nc2c3c(=O)n(C/C=C/c3ccccc3)c(=O)n2C)c1	none (no result: EPAC2 antagonist, EPAC1 agonist, EPAC2 agonist, EPAC1 antagonist)
O=C1c2ccccc2S(=O)(=O)c2cc(N3CCC4(CC3)OCCO4)ccc21	EPAC2 agonist 112µM
CN1CCN(C2=C(Cl)C(=O)c3ccccc3C2=O)CC1	EPAC2 antagonist inconclusive, EPAC1 antagonist 28µM, USP1-UAF1 inh 3.5µM
O=C1/C(=C/c2ccccc2)CCCc2ccccc21	none
CCCn1c(N)c(N(CCOC)C(=O)CSCC(=O)Nc2cccc(C)c2)c(=O)[nH]c1=O	EPAC1 agonist 100µM
O=c1c2ccccc2nc(/C=C/c2cccnc2)n1CCc1ccccc1	EPAC1 antagonist 79µM
O=C(O)CCC(=O)N1CCc2cc(S(=O)(=O)NCc3ccc(F)cc3)ccc21	none (no result: EPAC2 antagonist, EPAC1 agonist, EPAC2 agonist, EPAC1 antagonist)
O=C(N/N=C/c1ccc(Sc2ccccn2)o1)c1cc2ccccc2cc1O	EPAC1 antagonist 56µM, USP1-UAF1 inh inconclusive
CCN(CC)c1ccc(N)cc1	none
O=C(O)CSc1cc(NS(=O)(=O)c2cccc([N+](=O)[O-])c2)c2ccccc2c1O	EPAC2 antagonist inconclusive, EPAC2 agonist 112µM, EPAC1 antagonist inconclusive, USP1-UAF1 inh 18µM
O=C1C(Cl)=C(N2CCC(C(=O)O)CC2)C(=O)c2ccccc21	EPAC2 antagonist inconclusive, EPAC1 antagonist inconclusive, USP1-UAF1 inh 25µM
CCOC(=O)c1[nH]c(C)c(C(=O)NC)c1C	none
CC1=C(C(=O)Nc2ccccc2)C(c2ccncc2)n2nc(SCc3ccccc3F)nc2N1 (configuration not stated)	none (no result: EPAC2 antagonist, EPAC1 agonist, EPAC2 agonist, EPAC1 antagonist)
O=C(CC1C(=O)N(c2ccc(F)cc2)C(=O)N1Cc1ccc2c(c1)OCO2)Nc1ccc(F)cc1 (configuration not stated)	none (no result: EPAC2 antagonist, EPAC1 agonist, EPAC2 agonist, EPAC1 antagonist)
CCOc1ccc2c(ccc(/C=C/c3cc(C)c4cccnc4c3O)[n+]2C)c1	EPAC2 antagonist 40µM, EPAC1 agonist 63µM, EPAC2 agonist inconclusive, EPAC1 antagonist 35µM
CCOc1ccccc1CNc1nc2ccccc2n1C	none
COc1cccc2c1C(=O)c1c(O)c3c(c(O)c1C2=O)CC(O)(C(C)=O)CC3OC1CC(N(C)C)C(O)C(C)O1 (configuration not stated)	EPAC1 agonist 89µM, USP1-UAF1 inh inconclusive

High-throughput results deposited in PubChem by National Center for Advancing Translational Sciences (NCATS).
